The values that follow come from PubChem BioAssay AID1347072 (National Center for Advancing Translational Sciences (NCATS), 2019).

The structures appear in SMILES notation. Fewer than 10 of roughly 44,000 compounds were called active. About 2% were inconclusive and are not listed. Calls come from the whole dose curve; as a rule, active = well fitted curve in the direction sought with a large enough effect; inconclusive = small, poorly fitted or top-dose-only effect, or another doubt; inactive = no such curve, though single readings can be large or run the other way. The list is a sample of the results.

Chain of Galactokinase (Homo sapiens) (P51570 whole entry, looked up): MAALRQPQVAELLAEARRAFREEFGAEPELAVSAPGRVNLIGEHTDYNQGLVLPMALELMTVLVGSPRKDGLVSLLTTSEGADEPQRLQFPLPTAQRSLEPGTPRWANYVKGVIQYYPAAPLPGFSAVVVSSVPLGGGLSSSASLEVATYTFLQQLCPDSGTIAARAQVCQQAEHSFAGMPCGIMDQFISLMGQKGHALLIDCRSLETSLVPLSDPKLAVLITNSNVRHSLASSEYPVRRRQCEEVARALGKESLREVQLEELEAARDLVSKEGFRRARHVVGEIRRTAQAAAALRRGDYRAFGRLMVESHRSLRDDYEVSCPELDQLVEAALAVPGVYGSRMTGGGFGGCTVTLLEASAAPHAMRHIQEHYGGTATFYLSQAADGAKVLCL

This assay addresses Galactokinase (Homo sapiens) (UniProt P51570). Kind of assay: qHTS Assay for Inhibitors of Human Galactokinase (GALK): NCGC Sytravon Library Screen.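 Note: plate controls were full GALK reaction for no effect and reaction lacking GALK for full effect.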 The following applies: recombinant GALK, Kinase-Glo ATP luminescence, 1 h; series mostly up to 57.5 µM; activity, negative = inhibition: at the top concentration. The text has this: Inherited deficiency of galactose-1-phosphate uridyltransferase (GALT) can result in a potentially lethal disorder called Classic Galactosemia (OMIM 230400). Several lines of evidence indicate that an elevated level of galactose-1-phosphate (gal-1-p), the product of galactokinase (GALK), is a major, if not sole, pathogenic mechanism in patients with classic galactosemia. Therefore, finding inhibitors of GALK is a potential novel therapy for this inherent metabolic disease and is the long term goal of this project. This screen is run against the NCGC Sytravon compound library collection. GALK (provided by Kent Lai) was assayed using ATP and D-(+)-Galactose (Sigma-Aldrich cat# G0750) as substrates. Promega Kinase-Glo Plus technology was used to detect kinase activity. Reactions with and without GALK were used as negative and positive controls together with Protein Tyrosine Phosphatase CD45 inhibitor (EMD Bioscience cat# 540215) which is shown to inhibit GALK activity. Decrease in activity corresponds to inhibition of the enzyme is the desired outcome for this assay. NIH Molecular Libraries Probe Production Network [MLPCN] NIH Chemical Genomics Center [NCGC] Grant: R03 MH085689-01 PI Name: Kent Lai Ph.D., University of Utah
NCGC Assay Protocol Summary: Three uL/well of ATP-buffer solution (35 uM ATP, 20mM HEPES pH8.0, 5 mM MgCl2, 60 mM NaCl, 1 mM DTT, 0.01% BSA final concentration) was dispensed into 1536-well, assay plates (Greiner, solid white medium-binding plates) with Aurora Discovery BioRAPTR Flying Reagent Dispenser (FRD; Beckton-Dickenson). Compound solution (23 nL) was transferred to the assay plate using the Kalypsys 1536-pin tool. One uL/well GALK-galactose solution (5 nM GALK, 100 uM galactose, 20 mM HEPES pH8.0, 5 mM MgCl2, 60 mM NaCl, 1 mM DTT, 0.01% BSA final concentration) was then added using the FRD yielding a total kinase reaction volume of 4 uL/ well. After 1 hour of room temperature incubation, 4 uL Kinase-Glo Plus reagent was added for a final assay volume of 8 uL/ well. Luminescence was detected with the ViewLux plate reader (Perkin Elmer, Waltham, MA) after 10 min incubation using a 1 sec exposure time and 2x binning.
On to `COC(=O)c1cnc(N2CCN(c3ccccc3OC)CC2)c2ccccc12`, for which the “activity, negative = inhibition” value was 0.685% (inactive). In the case of `CN1c2ccc(Cl)cc2-c2nc(SCC(=O)Nc3cc(F)ccc3F)ncc2S1(=O)=O` it was -2.3% (inactive); in that of `COc1ccc(Nc2cc(C(=O)NCCCN(C)c3ccccc3)c3ccccc3n2)c(OC)c1`, 3.84% (inactive); in that of `COc1cccc(CNC(=O)C(=O)NCC(c2cccs2)S(=O)(=O)c2ccccc2)c1` (stereo not drawn), 3.24% (inactive). In the case of `Cc1cccc(-n2ncc(C(=O)N3CCN(c4ccc(Cl)cc4)CC3)c2C2CCN(C(=O)OC(C)(C)C)CC2)c1` it was 4.36% (inactive); in that of `COc1ccc(NC(=O)CCNS(=O)(=O)c2ccc3c(c2)CCCC(=O)N3)cc1Cl`, -1.34% (inactive); in that of `Cc1cccc(N(C)C(=O)c2cc(S(=O)(=O)N3CCCCC3)c[nH]2)c1`, 0.584% (inactive). For the compound `CCOC(=O)c1c(SCC(=O)Nc2cccc(C)c2C)nc(=O)[nH]c1C`, the “activity, negative = inhibition” value was -0.958% (inactive). For `CCc1ccc(NC(=O)C2CCCN2S(=O)(=O)c2ccc3nc(-c4ccccc4)[nH]c3c2)cc1` (stereo not drawn), the “activity, negative = inhibition” value was 3.02% (inactive). As for `COC(=O)c1scc(-c2ccccc2)c1S(=O)(=O)Nc1ccccc1`, the figure is -4.52% (inactive). As for `CC1CCN(S(=O)(=O)c2ccc3c(c2)N(CC(=O)NCc2ccccc2Cl)C(=O)CO3)CC1`, the figure is 5.21% (inactive); as for `COc1ccc(N2CCN(C3=NS(=O)(=O)C(c4cccc(Br)c4)=C3C)CC2)cc1`, -8.33% (inactive); as for `CCOc1ccc(CNC(=O)CCc2c(C)nn(-c3ccc(N4CCCCC4)nn3)c2C)cc1`, 1.04% (inactive).

Turning to `COc1ccc(OC)c(-c2nc(C(N)=O)c3c(n2)n(-c2ccc4c(c2)OCO4)c(=O)n3C)c1`, the “activity, negative = inhibition” value was -0.207% (inactive). In the case of `O=C(NCc1ccc(F)cc1)c1ccc2nc(N3CCCCC3)sc2c1` it was 1.1% (inactive). In the case of `COc1cc(OC)c(C2C=C(C(=O)O)Nc3ncnn32)cc1OC` (stereo not drawn) it was 1.86% (inactive). With `CCOc1cc(/C=C(\C#N)C(=O)Nc2ccccc2C)ccc1OCc1cc(=O)n2nc(CC)sc2n1`, the “activity, negative = inhibition” value was 5.9% (inactive). As for `O=C(Nc1ccc2nc(SCCOc3ccccc3Cl)sc2c1)c1ccco1`, the figure is -12.7% (inactive); as for `Cc1ccc(-c2nnc(SCC(=O)NCc3ccccc3)nc2-c2ccc(C)cc2)cc1`, -0.152% (inactive); as for `COc1cc(NC(=O)Cn2c(=O)n(Cc3ccco3)c(=O)c3oc4ccccc4c32)cc(OC)c1`, 4.91% (inactive). In the case of `Cc1ccccc1CN1CCC(CNC(=O)c2cc3ccc4cccnc4c3[nH]2)CC1` it was 1.34% (inactive); in that of `Cc1cc(C)c2oc(C(=O)Nc3ccc(S(=O)(=O)N(C)c4ccccc4)cc3)cc(=O)c2c1`, 8.51% (inactive); in that of `Cc1ccc(-c2nc(CS(=O)(=O)CC(=O)NCc3ccccc3Cl)c(C)o2)cc1`, 8.44% (inactive). As for `CC(=O)c1ccc(NC(c2ccc(F)cc2)c2nnc(-c3ccccc3)o2)cc1` (stereo not drawn), the figure is 3.14% (inactive); as for `CCOc1ccc(CNC(=O)CCC(=O)N2CCSc3ccccc32)cc1`, 0.849% (inactive); as for `COCCNC(=O)c1ccc2c(c1)N(Cc1cccc(Cl)c1)C(=O)c1ccccc1S2(=O)=O`, 3.54% (inactive). On to `COc1cc(NS(=O)(=O)c2ccc3c(c2)OCC(C(=O)N2CCCC2)O3)cc(OC)c1` (stereo not drawn), for which the “activity, negative = inhibition” value is 4.24% (inactive). Turning to `CCN(CC)C(=O)CSc1nc2cc3c(cc2c(=O)n1CCCC(=O)NCc1ccc2c(c1)OCO2)OCO3`, the “activity, negative = inhibition” value is -0.0389% (inactive). On to `Cc1oc2c(c1C(=O)Nc1ccc(F)c(F)c1)C1=NCCN1C=N2`, for which the “activity, negative = inhibition” value is 3.77% (inactive). In the case of `O=C(NCC(c1cccnc1)N1CCc2ccccc21)c1cccc(C(F)(F)F)c1` (stereo not drawn) it was 0.389% (inactive). In the case of `O=C(CN1c2ccccc2S(=O)(=O)c2ccccc21)Nc1cccc(C(F)(F)F)c1` it was -0.526% (inactive). In the case of `COc1ccc(NC(=O)CSC2=Nc3ccccc3C3=NC(CC(=O)NCc4ccccc4OC)C(=O)N23)cc1Cl` (stereo not drawn) it was -6% (inactive). On to `CCN(CC)CCNC(=O)c1cc2c(=O)oc3ccc(C)cc3c2s1`, for which the “activity, negative = inhibition” value is 9.39% (inactive). As for `CCOC(=O)c1cc(-c2ccccc2)n(CCC(=O)Nc2ccccc2CC)c1C`, the figure is 2.18% (inactive); as for `COC(=O)c1sc2ncccc2c1-n1c(C)ccc1C`, 4.85% (inactive); as for `Cc1ccc2nc(/C(C#N)=C/c3ccccc3F)[nH]c2c1`, -0.875% (inactive). As for `COCCCNC(=O)C1CCC(CNS(=O)(=O)c2ccc(OC)cc2)CC1` (stereo not drawn), the figure is 2.75% (inactive); as for `CCOC(=O)c1c(C)oc2nc(C)nc(N3CCN(c4ccc(OC)cc4)CC3)c12`, -1.37% (inactive).

For the compound `NS(=O)(=O)c1ccc(CCNC(=O)CCCCCn2c(=O)[nH]c3ccccc3c2=O)cc1`, the “activity, negative = inhibition” value was 0.328% (inactive). As for `COc1ccc(S(=O)(=O)Nc2cc3c(C(=O)OC(C)C)c(C)oc3c3ccccc23)cc1`, the figure is -0.0371% (inactive); as for `COc1ccc(C(=O)CSc2c(C(C)C)cnc3c2c(=O)n(C)c(=O)n3C)cc1`, 1.18% (inactive). `NS(=O)(=O)c1ccc2nc(NC(=O)COc3ccccc3)sc2c1`: the “activity, negative = inhibition” value was -0.423% (inactive). In the case of `Cc1ccccc1C(=O)N(Cc1ccc(N(C)C)cc1)CC1CCCO1` (stereo not drawn) it was 0.0459% (inactive).
